Results from PubChem BioAssay (NCI).
This is part of a sample that, as a whole, favours compounds with a hit. Of some 79,000 tested, about 15% had one in any assay. A number with no mark means an inactive call. Active and inactive are the calls of the source. Rule as the data show it: active = growth inhibition above about 70%; inactive = the rest.

Experiment: NCI Yeast Anticancer Drug Screen. Data for the rad14 strain (AID 159);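 also: 0% = growth of vehicle-treated control cultures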
Details: S. cerevisiae rad14 strain growth inhibition; at 11.0 µM; stronger effect = higher value
Summary of the method: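 Test compounds were applied to a repair-deficient yeast strain. Its growth was then compared with that of cultures given vehicle alone, and inhibition was expressed relative to those controls.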
For `O=C1/C(=C/c2ccccc2)CCCC1CN1CCCCC1` (centres undefined), the growth inhibition was 92% (active). `C#CCN(Cc1ccc2nc(N)[nH]c(=O)c2c1)c1ccc(C(=O)NC(CCC(=O)O)C(=O)O)cc1` (centres undefined) gave a growth inhibition of 2%. With `CCOC1(c2cccc([N+](=O)[O-])c2)c2ccccc2Oc2ccccc21` the growth inhibition was 5%. `O=C(O)CNC(=S)Nc1ccccc1` gave a growth inhibition of -48%. For `N/C(=N/N=C/c1cc(Br)cc(Br)c1O)NO`, the growth inhibition was 82% (active). `C[Si](C)(C)/C=C/CCNC(C#N)c1ccccc1` (centres undefined) showed a growth inhibition of 37%. `CCCCCCCCCCCCCCCCOP(=O)(O)OCC(N)C(=O)O` (centres undefined) gave a growth inhibition of 59%. Molecule `CC1=C(C(=O)NCc2ccccc2)C(c2ccccc2)C(C(=O)NCc2ccccc2)=C(C)N1` has a growth inhibition of 6%. With `O=[N+]([O-])c1cc(S(=O)(=O)Nc2ccccc2)ccc1Nc1ccccc1` the growth inhibition was 89% (active). Work on `COc1cc2ccnc(-c3c4ccccc4c(N)c4c(OC)c(OC)ccc34)c2cc1OC` yielded a growth inhibition of 3%. In the case of `CCOC(=O)C(Br)C(Br)c1ccccc1Cl` (centres undefined), the growth inhibition is reported as 47%. For `CCOC(=O)C1=C(C)NC(C)=C(C(=O)OCCNC(=O)c2ccc(N=[N+]=[N-])cc2)C1c1ccccc1C(F)(F)F` (centres undefined), the growth inhibition was 3%. `Cc1cc(C)c(NC(=S)NC(=O)c2ccccc2)cc1C` showed a growth inhibition of -40%. With `CNCCCNc1c2ccccc2nc2cccc([N+](=O)[O-])c12` the growth inhibition was 96% (active). For `COc1c(O)c(C=O)c(Br)c(C=O)c1O`, the growth inhibition was 11%. With `Cc1c(C)c(C)c(CSC(=N)N)c(C)c1C` the growth inhibition was -12%. For `O=C(CSC(=S)N1CCCCC1)Nc1nc2c(s1)CCCC2`, the growth inhibition was -6%. Work on `CNC(=O)OCc1c(COC(=O)NC)c(-c2ccc(Cl)cc2)n2c1CCC2` yielded a growth inhibition of -39%. Work on `CC(=O)OC1CC2C(C)(C)C(=O)C=C[C@]2(C)C2CCC3(C)C(=CCC3[C@H](CO)C[C@H](O)C(=O)C(C)(C)O)[C@]12C` (some centres undefined) yielded a growth inhibition of -29%. Work on `CCCCCCOC(=O)NCCOC(=O)Nc1ccccc1` yielded a growth inhibition of 12%. Work on `C[C](C)(C)[Ge]([O][Ge]([c]1ccccc1)[c]1ccccc1)([O][Ge]([c]1ccccc1)[c]1ccccc1)[C](C)(C)C` yielded a growth inhibition of 23%. `CCc1c(Cl)c(C)cc(O)c1Cl` showed a growth inhibition of -19%. Molecule `Cc1nc(Nc2ccccc2[N+](=O)[O-])sc1C(=O)CC(=O)C(=O)Nc1c(C(C)C)cccc1C(C)C` has a growth inhibition of 1%. In the case of `O=[N+]([O-])c1cccc2nc3ccccc3c(NCCCn3ccnc3[N+](=O)[O-])c12`, the growth inhibition is reported as 95% (active). In the case of `CCCCCCC(O)CNCc1ccnc2ccc(OC)cc12` (centres undefined), the growth inhibition is reported as 33%. With `Cc1c2cccc(Sc3ccccc3)c2c2c3c(cccc13)[S+](c1ccccc1)C2` (centres undefined) the growth inhibition was 98% (active). In the case of `C=C1CCC(O)C/C1=C/C=C1\CCCC2(C)C1CCC2C(C)CCCC(C)C` (centres undefined), the growth inhibition is reported as -23%. `NC1=NNC2(C(N)=N1)c1ccccc1-c1ccccc12` gave a growth inhibition of -25%. `COc1cc2cc3c4cc(OC)c(OC)cc4cc[n+]3c(C)c2cc1OC` showed a growth inhibition of -31%. In the case of `COC(=O)NC1C(C)OC(OC2C/C=C(/C)C3C=CC4C(OC5CC(OC6CC(O)C(OC7CC(O)C(OC)C(C)O7)C(C)O6)C(O)C(C)O5)C(C)CC(C)C4C3(C)/C(O)=C3\C(=O)OC4(CC(C)C(CO)=CC4/C=C\2C)C3=O)CC1(C)[N+](=O)[O-]` (centres undefined), the growth inhibition is reported as 14%. `O=C1CSC(c2cccc(Cl)c2)N1c1ccc(-c2ccc(-n3c(-c4ccccc4)nc4ccccc4c3=O)cc2)cc1` (centres undefined) showed a growth inhibition of 15%. Work on `CCOC(=O)C(C(=O)OCC)=P(c1ccccc1)(c1ccccc1)c1ccccc1` yielded a growth inhibition of 5%. With `COc1ccc(N=CN(C)C)c(C)c1` the growth inhibition was -43%. With `Cc1cc(S(=O)(=O)Nc2nnc3cnc4ccccc4n23)c(S)cc1Cl` the growth inhibition was 9%. Work on `O=C(Oc1ccc2c(c1)CN(Cc1ccccc1)CO2)c1ccccc1` yielded a growth inhibition of 24%. `CN(C)[C@@H]1C(=O)C(C(N)=O)=C(O)[C@@]2(O)C(=O)C3=C(O)c4c(O)cccc4C[C@H]3C[C@@H]12` showed a growth inhibition of 44%. In the case of `O=[N+]([O-])c1ccc2c(c1)/C(=N/N=C1c3ccccc3Cc3ccccc31)c1cc([N+](=O)[O-])cc([N+](=O)[O-])c1-2`, the growth inhibition is reported as 98% (active). Work on `Cc1nc2c(Br)cc(Br)cc2c(=O)n1-c1ccccc1NC1OCC(O)C(O)C1O` (centres undefined) yielded a growth inhibition of 16%. With `Cc1cc(N(CCOS(C)(=O)=O)CCOS(C)(=O)=O)ccc1C=Nc1ccc(-c2nc(Cc3ccccc3)sc2C)cc1` the growth inhibition was 80% (active).
